Most compounds without a hit are left out; they make up all but 19% or so of the library.
HT1080 IDH1KD tx = qHTS for induction of synthetic lethality in tumor cells producing 2HG: qHTS for the HT-1080-IDH1KD cell line; Potency, µM (titrated, usually from 46.1 µM), for inactives: top-dose activity, negative = toxicity, hits mostly cytotoxic; HT-1080 IDH1 knockdown viability, ATP luminescence, 48 h; hit rate 2% among 360,000;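 also: potency is read from the fitted curve at half-maximal effect; 0% = DMSO wells and -100% = cell-free medium wells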
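HT-1080-IDH1KD cells (IDH1 knocked down), 750/well in RPMI with 5% FBS, treated with compound 48 h at 37 degrees C. Viability by CellTiter-Glo luminescence, normalised to DMSO and no-cell wells; concentration-response curves classed.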
HT1080NT lethal = qHTS for induction of synthetic lethality in tumor cells producing 2HG: qHTS for the HT-1080-NT fibrosarcoma cell line; HT-1080-NT fibrosarcoma viability, CellTiter-Glo ATP luminescence, 48 h; Potency, µM (titrated, usually from 46.1 µM), for the others: at the highest dose activity, negative = less viability, hits mostly cytotoxic; hit rate 1.6% among 360,000; AID 686970, 2013;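 also: NT is the 2HG producing partner of a matched IDH1 knockdown line; potency is read from the fitted curve at half-maximal effect; 0% = DMSO-treated cells and -100% = media-only wells without cells; nearly all actives have a fitted effect of over 55% in size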
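Compounds were tested in concentration-response format on HT-1080-NT cells for 48 hours at 37 degrees C. Cell viability came from CellTiter-Glo luminescence; curves were classified by r2, response magnitude and activity.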
TDP1 cell CPT = qHTS for Inhibitors of human tyrosyl-DNA phosphodiesterase 1 (TDP1): qHTS in cells in presence of CPT; Potency, µM (highest dose often 46.2 µM), inactives show top-dose activity change, negative = growth inhibition, usual class: inhibitors; hit rate 12% among 420,000; AID 686979, 2013; chicken DT40 Tdp1-/-;hTDP1 cells + 20 nM CPT, ATP luminescence, 48 h; also: potency is read from the fitted curve at half-maximal effect; nearly all actives have a fitted effect of over 55% in size
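Cell growth measured by CellTiter-Glo luminescence after a minimum 48 h, 37 C compound exposure with 20 nM CPT in Tdp1-knockout DT40 cells stably expressing hTDP1, seeded 400/well; qHTS titration format.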
TDP1 cell noCPT = qHTS for Inhibitors of human tyrosyl-DNA phosphodiesterase 1 (TDP1): qHTS in cells in absence of CPT; hit rate 15% among 420,000; Potency, µM (highest dose often 46.2 µM), inactives show at the highest dose activity change, negative = growth inhibition, actives largely listed as inhibitors; DT40 Tdp1-/- hTDP1 cells, no CPT, ATP luminescence, 48 h; also: potency is read from the fitted curve at half-maximal effect; nearly all actives have a fitted effect of over 55% in size
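Growth kinetics read by CellTiter-Glo luminescence after ≥48 hr at 37 °C. Cells: DT40 Tdp1-/- stably carrying human TDP1, 400 per well, compound exposure in the absence of CPT (DMSO vehicle).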
IL1B secr inh = qHTS for Inhibitors of Inflammasome Signaling: IL-1-beta AlphaLISA Primary Screen | THP-1 LPS/ATP IL-1B secretion, AlphaLISA, 16 h; active compounds read low | activity change, % at 57.5 µM | hit rate 4.7% among 360,000 | AID 743279, 2014; in the data active = activity change below about -50%; inconclusive = mostly about -30% to -49%
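THP-1 cells pretreated 1 hr with compounds (up to 57.5 uM final), then stimulated with LPS (250 ng/mL final) plus ATP (1.25 mM final); secreted IL-1B measured by AlphaLISA after 16 hr, decreased signal indicating inhibition.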
An asterisk follows results filed as active. Unless noted, calls follow the shape of the dose curve; as a rule, active = well fitted curve in the direction sought with a large enough effect; inconclusive = small, poorly fitted or top-dose-only effect, or another doubt; inactive = no such curve, though single readings can be large; an effect the other way counts as inactive or inconclusive. Unless noted, % is scaled to controls: 0 for no effect and ±100 for the full control effect.

Screening O=c1[nH]nnc2c1ncn2C1OC(CO)C(O)C1O (configuration not stated) returned HT1080 IDH1KD tx inconclusive, HT1080NT lethal -17.3%, TDP1 cell CPT inconclusive, TDP1 cell noCPT inconclusive and IL1B secr inh 6.6.
For NS(=O)(=O)c1ccc(CCNCc2ccccc2OCc2ccc(Cl)cc2)cc1 the results were HT1080 IDH1KD tx 14.6µM*, HT1080NT lethal 23.1µM*, TDP1 cell CPT 23.1µM*, TDP1 cell noCPT inconclusive and IL1B secr inh -80.5*.
`COc1ccc(C2N(c3ccccc3)CCN2c2ccccc2)cc1O` gave HT1080 IDH1KD tx 11.3%, HT1080NT lethal 3.0%, TDP1 cell CPT 5.3%, TDP1 cell noCPT -24.7% and IL1B secr inh -13.9.
`COCCN(CC(=O)Nc1cccc(C)c1C)C(=O)c1oc2c(Cl)cccc2c1C` gave HT1080 IDH1KD tx -6.7%, HT1080NT lethal -12.7%, TDP1 cell CPT inconclusive, TDP1 cell noCPT inconclusive and IL1B secr inh 21.5.
Screening Cc1ccn2c(NC(=O)c3ccccc3)c(-c3cccs3)nc2c1 returned HT1080 IDH1KD tx -7.6%, HT1080NT lethal -7.5%, TDP1 cell CPT -31.5%, TDP1 cell noCPT -7.5% and IL1B secr inh -1.4.
`Cc1ccc(S(=O)(=O)Nc2nonc2C)cc1` gave HT1080 IDH1KD tx 11.0%, HT1080NT lethal -5.8%, TDP1 cell CPT 6.5%, TDP1 cell noCPT 5.3% and IL1B secr inh 0.0.
`O=C(COC(=O)c1cccc2c1C(=O)c1ccccc1C2=O)NC1CCCCC1` gave HT1080 IDH1KD tx inconclusive, HT1080NT lethal inconclusive, TDP1 cell CPT inconclusive, TDP1 cell noCPT inconclusive and IL1B secr inh -131.8*.
`COc1ccc(N2CCN(C(=O)CCC(=O)c3cc(C)sc3C)CC2)cc1` gave HT1080 IDH1KD tx 4.8%, HT1080NT lethal 0.0%, TDP1 cell CPT inconclusive, TDP1 cell noCPT 16.4µM* and IL1B secr inh -27.0.
For O=S(=O)(c1cccc(Cl)c1)c1nnn2c1nc(NCc1ccc3c(c1)OCO3)c1sccc12 the results were TDP1 cell CPT inconclusive and TDP1 cell noCPT 23.1µM*.
Screening O=C(NC1CCCCC1)C(c1ccc(C(F)(F)F)cc1)n1c(=O)c(-c2ccccc2)nc2ccccc21 (configuration not stated) returned HT1080 IDH1KD tx 0.0%, HT1080NT lethal -19.9%, TDP1 cell CPT inconclusive, TDP1 cell noCPT 13µM* and IL1B secr inh 27.2.
CSc1ccc(-c2nc3cc(C)ccn3c2Nc2ccc(C)cc2)cc1 was read as TDP1 cell CPT -22.7% and TDP1 cell noCPT inconclusive.
`CC1=CC(C)C(=O)N(C)C(C)=C1` (configuration not stated) gave HT1080 IDH1KD tx 1.1%, HT1080NT lethal 9.9%, TDP1 cell CPT 23.6%, TDP1 cell noCPT -0.3% and IL1B secr inh 12.1.
COc1ccc(CCCNC(=O)C2Cc3c(-c4cccc(C(C)=O)c4)ccnc3O2)cc1 (configuration not stated) was read as HT1080 IDH1KD tx inconclusive, HT1080NT lethal inconclusive, TDP1 cell CPT 3.66µM*, TDP1 cell noCPT 4.61µM* and IL1B secr inh 0.0.
For N#Cc1nc(COc2ccccc2)oc1N1CCC(Cc2ccccc2)CC1 the results were HT1080 IDH1KD tx 0.4%, HT1080NT lethal -3.8%, TDP1 cell CPT inconclusive, TDP1 cell noCPT inconclusive and IL1B secr inh -54.7*.
Screening CCOc1ccc(NC(=S)N2CCN(S(=O)(=O)c3ccc(OC)cc3)CC2)cc1 returned HT1080 IDH1KD tx -12.0%, HT1080NT lethal -3.0%, TDP1 cell CPT -17.1%, TDP1 cell noCPT inconclusive and IL1B secr inh -12.4.
For COC(=O)[C@]12CCCCC=C1N(Cc1cccc3ccccc13)C(=O)[C@H](CC(=O)NCCc1ccccc1OC)C2 the results were HT1080 IDH1KD tx -29.9%, HT1080NT lethal inconclusive, TDP1 cell CPT inconclusive, TDP1 cell noCPT inconclusive and IL1B secr inh 0.0.
For CC(C)(C)OC(=O)[C@H](Cc1ccccc1)NC(=O)c1[nH]cnc1C(=O)Nc1ccc(Cl)cc1 the results were HT1080 IDH1KD tx inconclusive, HT1080NT lethal inconclusive, TDP1 cell CPT inconclusive, TDP1 cell noCPT inconclusive and IL1B secr inh -59.2*.
For Cc1cc(NC(=O)c2ccc(Br)o2)ccc1NC(=O)c1ccco1 the results were HT1080 IDH1KD tx inconclusive, HT1080NT lethal inconclusive, TDP1 cell CPT 14.6µM* and TDP1 cell noCPT 16.4µM*.
CCOc1ccccc1CN1CCNC(=O)C1CC(=O)N(C)C1CCOCC1 (configuration not stated) was read as HT1080 IDH1KD tx 5.9%, HT1080NT lethal 4.3%, TDP1 cell CPT -27.6%, TDP1 cell noCPT 13.6% and IL1B secr inh 14.3.
For COC(=O)[C@@]1(Cc2ccc(OC)cc2)[C@H]2c3cc(C(=O)N4CCCC4)n(Cc4ccccc4)c3C[C@H]2CN1C(=O)c1ccccc1 the results were HT1080 IDH1KD tx inconclusive, HT1080NT lethal -20.7%, TDP1 cell CPT inconclusive, TDP1 cell noCPT 16.4µM* and IL1B secr inh -65.6*.
Cc1ccccc1N(C(=O)c1snc(C(N)=O)c1N)C(C(=O)NC1CCCC1)c1ccco1 (configuration not stated) was read as HT1080 IDH1KD tx -1.5%, HT1080NT lethal -1.7%, TDP1 cell CPT -27.7%, TDP1 cell noCPT inconclusive and IL1B secr inh 14.2.
Screening CCN(C(=O)CN1C(=O)COc2ccc(S(=O)(=O)N3CCCCCC3)cc21)c1cccc(C)c1 returned HT1080 IDH1KD tx -12.0%, HT1080NT lethal -26.0%, TDP1 cell CPT inconclusive, TDP1 cell noCPT inconclusive and IL1B secr inh -25.4.
Screening O=C(N/N=C/c1ccc[nH]1)c1sc2ccccc2c1Cl returned HT1080 IDH1KD tx inconclusive, HT1080NT lethal inconclusive, TDP1 cell CPT 13µM*, TDP1 cell noCPT 13µM* and IL1B secr inh 37.3.
For COc1ccc(OC)c(-c2csc(-c3c(N)c(C(=O)c4ccc(Cl)cc4)n4ccccc34)n2)c1 the results were TDP1 cell CPT 7.3% and TDP1 cell noCPT -12.7%.
`COc1ccccc1Cn1cnc2cccnc21` gave HT1080 IDH1KD tx 3.7%, HT1080NT lethal -0.9%, TDP1 cell CPT -20.0%, TDP1 cell noCPT 6.6% and IL1B secr inh -9.7.
For COc1cc(-c2nnc(SCC3(c4ccc(Br)cc4)OCCO3)o2)cc(OC)c1OC the results were HT1080 IDH1KD tx -52.1%, HT1080NT lethal -3.5%, TDP1 cell CPT 16.4µM*, TDP1 cell noCPT inconclusive and IL1B secr inh inconclusive.

High-throughput results (PubChem BioAssay)
